Here are results for 100 compounds from PubChem BioAssay AID1347074 (Center for Chemical Genomics, University of Michigan, 2019).

The campaign covered roughly 47,000 compounds. About 2,800 (6%) were called active. Only a selection was taken, and actives are over-represented in it overall. Unmarked numbers belong to inactive results. Rule as the data show it: active = z-score above about 3 (passing the limit was not always enough); inactive = the rest.

The target in the assay is Endoribonuclease Dicer (Homo sapiens) (UniProt Q9UPY3). The experiment in a line: inhibitors of Dicer pre-microRNA processing, primary screen, biochemical, cat-ELCCA, chemiluminescence (AID 1347074).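 Also: plate controls were vehicle for no effect and no enzyme for full effect; higher signal means more uncleaved substrate so more Dicer inhibition.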 The note with it: cat-ELCCA pre-miR-21 Dicer processing, at 25 µM, hits give high values.
Chain of Endoribonuclease Dicer (Homo sapiens) (Q9UPY3 whole entry, looked up): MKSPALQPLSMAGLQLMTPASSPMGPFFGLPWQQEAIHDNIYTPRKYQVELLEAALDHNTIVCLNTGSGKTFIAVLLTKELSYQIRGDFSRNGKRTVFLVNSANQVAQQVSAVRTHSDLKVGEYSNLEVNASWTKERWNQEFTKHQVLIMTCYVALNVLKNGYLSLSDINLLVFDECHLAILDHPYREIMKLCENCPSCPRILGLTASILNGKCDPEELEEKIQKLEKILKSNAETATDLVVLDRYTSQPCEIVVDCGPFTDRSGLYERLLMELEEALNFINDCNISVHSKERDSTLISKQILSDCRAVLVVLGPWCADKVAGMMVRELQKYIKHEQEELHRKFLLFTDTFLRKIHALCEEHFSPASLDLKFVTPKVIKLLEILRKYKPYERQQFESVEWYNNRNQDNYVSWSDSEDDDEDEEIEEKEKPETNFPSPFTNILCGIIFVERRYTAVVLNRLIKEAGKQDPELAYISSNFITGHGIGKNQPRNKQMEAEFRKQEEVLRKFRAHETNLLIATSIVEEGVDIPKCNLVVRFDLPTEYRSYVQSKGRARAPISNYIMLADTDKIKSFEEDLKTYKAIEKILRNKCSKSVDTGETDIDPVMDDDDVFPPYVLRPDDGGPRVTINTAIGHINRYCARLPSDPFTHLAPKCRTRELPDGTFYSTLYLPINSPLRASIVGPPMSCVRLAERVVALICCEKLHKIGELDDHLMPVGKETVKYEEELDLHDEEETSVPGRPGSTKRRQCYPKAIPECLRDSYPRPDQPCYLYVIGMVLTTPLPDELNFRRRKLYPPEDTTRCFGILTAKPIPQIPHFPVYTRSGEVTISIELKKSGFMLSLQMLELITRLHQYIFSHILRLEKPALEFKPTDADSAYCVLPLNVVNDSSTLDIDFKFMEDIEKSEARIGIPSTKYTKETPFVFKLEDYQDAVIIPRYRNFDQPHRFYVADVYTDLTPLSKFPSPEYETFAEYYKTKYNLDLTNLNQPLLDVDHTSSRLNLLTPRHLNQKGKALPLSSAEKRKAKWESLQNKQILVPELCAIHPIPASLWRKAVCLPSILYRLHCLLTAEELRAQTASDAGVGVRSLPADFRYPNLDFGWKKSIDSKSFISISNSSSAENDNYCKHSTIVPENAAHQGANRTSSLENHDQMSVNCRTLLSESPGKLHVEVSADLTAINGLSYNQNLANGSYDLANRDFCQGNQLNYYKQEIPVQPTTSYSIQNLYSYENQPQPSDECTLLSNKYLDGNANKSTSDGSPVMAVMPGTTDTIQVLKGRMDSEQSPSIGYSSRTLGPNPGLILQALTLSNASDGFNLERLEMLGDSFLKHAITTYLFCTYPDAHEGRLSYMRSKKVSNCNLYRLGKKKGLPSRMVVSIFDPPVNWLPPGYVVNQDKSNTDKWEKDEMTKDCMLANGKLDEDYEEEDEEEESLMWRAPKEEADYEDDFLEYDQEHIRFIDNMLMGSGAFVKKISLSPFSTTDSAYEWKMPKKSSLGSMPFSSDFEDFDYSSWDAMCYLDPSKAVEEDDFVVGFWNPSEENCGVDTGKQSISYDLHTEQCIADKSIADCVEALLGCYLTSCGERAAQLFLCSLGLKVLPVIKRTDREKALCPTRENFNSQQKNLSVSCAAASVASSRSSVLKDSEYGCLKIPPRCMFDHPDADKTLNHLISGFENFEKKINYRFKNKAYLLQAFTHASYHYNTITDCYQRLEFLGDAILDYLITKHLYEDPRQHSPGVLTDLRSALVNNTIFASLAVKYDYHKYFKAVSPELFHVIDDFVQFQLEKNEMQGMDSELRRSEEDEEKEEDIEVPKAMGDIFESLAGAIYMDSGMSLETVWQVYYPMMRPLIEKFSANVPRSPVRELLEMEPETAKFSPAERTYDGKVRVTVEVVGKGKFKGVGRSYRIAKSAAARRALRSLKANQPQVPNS
In the case of `C=C1c2c(Cl)ccc(O)c2C(O)=C2C(=O)[C@]3(O)C(O)=C(C(N)=O)C(=O)[C@@H](N(C)C)[C@@H]3[C@@H](O)C12` (stereo not given in full), the z-score was 15.5 (active).
The same measure for `Cc1ncc([N+](=O)[O-])n1CCOC(=O)c1ccc(Br)cc1`: -0.13.
Turning to `O=c1n(Cc2ccccc2)c2ccccc2n1Cc1ccccc1`, the z-score is -0.36.
For `Cc1ccc(S(=O)(=O)Nc2cccc(-c3cn4ccccc4n3)c2)cc1C`, the z-score was 5.71 (active).
As to `Cc1cc(OCC(=O)O)cc2c1C(=O)CC(C)(C)O2`, the z-score was 1.97.
The same measure for `CCOc1nc(-c2ccc(C)cc2)ccc1-c1noc(C)n1`: 0.71; for `Cc1cc(C)c(S(=O)(=O)N2CCc3ccccc3C2)c(C)c1`: 0.07.
The same measure for `O=C(CS(=O)(=O)c1ccc(C(F)(F)F)cn1)NNC(=O)c1ccccc1`: 0.59.
Turning to `CSc1sc(C(=O)NN)cc1C#N`, the z-score was 1.26.
As for `Cc1[nH]nc(NCc2ccccc2)c1[N+](=O)[O-]`, the z-score was -1.14.
With `Cc1cccc(Cl)c1N=C(N)N=C(N)N`, the z-score was 1.97.
On to `Cc1ccc(O)c(C2=NN3C(C2)c2cc(Cl)ccc2OC3c2ccncc2)c1` (stereo not given), for which the z-score is -0.01.
On to `CSc1scc(NC(=O)Nc2cc(Cl)cc(Cl)c2)c1S(=O)(=O)C(C)C`, for which the z-score was 30.2 (active).
With `CC1=N/C(=C/c2ccccc2O)C(=O)O1`, the z-score was 0.13.
In the case of `CC(C)Oc1ccc(C2N3CC4(C)CN2CC(C)(C3)C4)cc1` (stereo not given), the z-score is 2.35.
With `O=C1N(c2ccccc2)C(=Nc2ccccc2)SC12CC2`, the z-score was 4.33 (active).
Consider `COc1ccc(C2CC(=O)c3cn4nc(C)nc4nc3C2)cc1OC` (stereo not given), for which the z-score was -0.07.
With `Cc1ccc2nc(-c3ccc(NS(=O)(=O)c4ccc(Cl)s4)cc3)sc2c1`, the z-score was 4.31 (active).
Take `Cc1onc(-c2c(Cl)cccc2Cl)c1C(=O)NN(C)c1ccc([N+](=O)[O-])cn1`: the z-score was 0.9.
On to `Cn1c(Oc2ccccc2Br)nc2c1c(=O)n(Cc1ccccc1)c(=O)n2C`, for which the z-score was 5.58 (active).
With `COc1ccc(C2N3CC4(C)CN2CC(C)(C3)C4)cc1` (stereo not given), the z-score is 1.02.
As for `CC1(C)Cc2c(C#N)c(SCc3nc4ccccc4[nH]3)nc(N3CCOCC3)c2CO1`, the z-score was -1.2.
Turning to `COc1ccc(-c2oc3ncnc(NCCCO)c3c2-c2ccc(OC)cc2)cc1`, the z-score is 0.89.
As for `CCOC(=O)c1c(C)[nH]c(=O)c([N+](=O)[O-])c1O`, the z-score was 0.2.
Regarding `CCOC(=O)c1c(N/N=C\c2ccccc2O)n[nH]c1C`, the z-score was 1.01.
Regarding `C#CC1(NS(=O)(=O)c2ccc(Sc3ccccc3)c([N+](=O)[O-])c2)CCCCC1`, the z-score is -0.19.
`O=C(CSc1nc2ccccc2nc1N1CCCC1)N1CCN(c2ccccc2)CC1`: the z-score is 1.57.
Turning to `C=CCN(C(=O)c1ccccc1Cl)c1ccccc1C(=O)NCC(=O)OCC`, the z-score was -0.79.
For `CC(=O)NC(Cc1c[nH]c2ccccc12)C(=O)O` (stereo not given), the z-score was 2.44.
As for `CC1CCc2c(sc3ncnc(SC(C)C(=O)O)c23)C1` (stereo not given), the z-score is -0.91.
As to `COc1ccc(-c2c(C)nn3c2N=C(c2ccccc2)CC3c2ccco2)cc1` (stereo not given), the z-score is -0.12.
For the compound `Cc1ccc(N2CC(=O)N(/N=C/c3ccc4c(c3)OCO4)CC2=O)cc1`, the z-score was 3.3 (active).
For `COC(=O)/C=C(\Nc1ccccc1Oc1ccc(Cl)cc1Cl)C(=O)OC`, the z-score was 2.01.
The same measure for `CC(C)(C)NC(=O)NCCCN1CCOCC1`: 0.22; for `O=C(Nc1ccc2c(c1)OCC1CCCN21)C1=Cc2ccccc2OC1` (stereo not given): 4.37 (active); for `Cc1cccc(C2C3=C(CCCC3=O)N=C3c4ccccc4C(=O)C32)c1` (stereo not given): 2.43.
The same measure for `Cn1c2c(c(=O)n(C)c1=O)C(c1ccc(F)cc1)C1=C(N2)c2ccccc2C1=O` (stereo not given): 1.52; for `CC1=C(C(N)=O)C(c2ccc(F)cc2)n2nnnc2N1` (stereo not given): -0.27; for `Cn1nccc1NC(=O)CC(CC(=O)O)c1ccccc1` (stereo not given): -0.73.
In the case of `O=C(OCCN1CCCCC1)C1COc2ccccc2O1` (stereo not given), the z-score was 3.41 (active).
On to `CCCCC#Cc1cncc(C(=O)O)c1`, for which the z-score was 0.66.
`COCCOC(=O)c1c(C)oc2ccc(NS(=O)(=O)c3ccc(Cl)cc3)cc12`: the z-score was -0.11.
As to `Cc1ccc(Sc2nc3ccc(Cl)cc3s2)cc1`, the z-score is -1.81.
`CC(C)(C)c1cc2nc(-c3ccc4c(c3)CCC4)cc(C(F)(F)F)n2n1`: the z-score was -1.01.
For the compound `Cc1cc(C)n(C(C)C(=O)Nc2ccc(F)cc2)c(=O)n1` (stereo not given), the z-score was 2.63.
For `CSc1sc(C(=O)c2ccc(Cl)cc2)c2c1C(=O)CCC2`, the z-score was -1.08.
The same measure for `COc1ccc(S(=O)(=O)N(C(=O)c2ccncc2)c2ccc3oc(=O)sc3c2)cc1OC`: 3.3 (active); for `O=C(CSCc1c(F)cccc1Cl)NCc1ccc2c(c1)OCO2`: 1.3.
With `Cc1cc(N2C(=O)CC(C)(C)CC2=O)n(C)n1`, the z-score is -0.86.
In the case of `Cc1cc(-c2ccccc2)n2nc(C)cc2n1`, the z-score is 0.05.
Turning to `O=C1Nc2ccc(Br)cc2C1O` (stereo not given), the z-score is -6.13.
As for `CSC(=Nc1cc(C(F)(F)F)cc(C(F)(F)F)c1)N1CCCCC1`, the z-score is 5.99 (active).
For `CC(C)Cn1c(Cn2c3ccccc3c3ccccc32)n[nH]c1=S`, the z-score is 3.9 (active).
On to `COC(=O)c1sc(C(F)(F)F)c(-c2ccccc2)c1S(=O)(=O)N(C)C`, for which the z-score is 0.21.
Turning to `Cc1ccc(C2CC(C(F)(F)F)n3ncc(C(=O)N(C)Cc4cn(C)nc4C)c3N2)cc1` (stereo not given), the z-score was -1.27.
Consider `COC(=O)c1cc(OC)c(OC)cc1N1C(=O)c2ccccc2C1=O`, for which the z-score was 0.34.
As for `O=C(Nc1cc(Cl)cc(Cl)c1)Nc1cnccc1C(F)(F)F`, the z-score was 0.4.
With `O=C(NC1(NCc2ccc(Cl)cc2)C(=O)c2ccccc2C1=O)c1ccc(C(F)(F)F)cc1`, the z-score was 0.41.
Turning to `CN1c2ccc(Cl)cc2C(C)(C)C12C=Nc1c(ccc3ccccc13)O2` (stereo not given), the z-score was -0.52.
`Cc1ccc(C)c(-c2nc(C)sc2CC(=O)O)c1`: the z-score is 0.81.
As to `COc1cc(C2C3=C(CC(C)(C)CC3=O)Nc3ncnn32)ccc1OC(C)C` (stereo not given), the z-score is 3.67 (active).
For `Cc1cc2n(n1)C(c1cc(C(C)(C)C)c(O)cc1O)Nc1ccccc1-2` (stereo not given), the z-score is 3.4 (active).
As to `CCCc1cc(=O)n2[nH]c(SCc3ccccc3)nc2n1`, the z-score was 0.14.
The same measure for `COC(=O)C(Cc1c[nH]c2ccccc12)NC(=O)CN1CCCCC1` (stereo not given): 4.61 (active); for `COc1cc(O)ccc1C1Nc2c(C)cc(C)cc2-c2cc(C)nn21` (stereo not given): 2.86; for `CNNC(=S)Nc1ccc(F)c(C)c1`: 1.79.
On to `N#Cc1ccc(N2CCN(C(=O)c3cc(-c4ccc(Cl)cc4)oc3C(F)(F)F)CC2)cc1`, for which the z-score is 0.32.
Regarding `COC(=O)c1cc(NC(=O)NC(=O)c2c(Cl)cccc2Cl)ccc1S(=O)(=O)Cc1ccc(Cl)cc1`, the z-score was 1.45.
As for `CCOc1ccc(S(=O)(=O)Nc2ccncc2)c(C)c1C`, the z-score was 0.59.
In the case of `CCOC(=O)c1cc(-c2ccccc2)sc1NC(=S)N1CCN(c2ccccc2)CC1`, the z-score was 1.09.
The same measure for `CCN(CC)c1ccc(C2Nc3ccccc3-c3cc(C)nn32)c(O)c1` (stereo not given): 0.47.
In the case of `O=c1oc2cc(S(=O)(=O)N3CCCCC3)ccc2c2ccc(S(=O)(=O)N3CCCCC3)cc12`, the z-score was 1.67.
Regarding `CC(c1ccccc1)C1C(C#N)=C(N)Oc2n[nH]c(-c3ccccc3)c21` (stereo not given), the z-score was -0.54.
Consider `Cc1ccc2nsnc2c1S(=O)(=O)N1CCCC1C(=O)O` (stereo not given), for which the z-score was -1.03.
For `Cc1ccc(C(=O)CSc2nnc(-c3ccccc3)n2C)cc1`, the z-score is 8.7.
For the compound `O=C1CCCC2=C1C(c1ccc([N+](=O)[O-])o1)Nc1ccc(C(=O)c3ccccc3)cc1N2` (stereo not given), the z-score is 4.19 (active).
Take `Cn1c(=O)c2c(nc(NCCc3ccccc3)n2Cc2ccccc2)n(C)c1=O`: the z-score is -1.91.
In the case of `Cc1ccc(S(=O)(=O)Nc2ccc3ncccc3c2)cc1`, the z-score was 0.32.
Consider `Cc1c(C#N)c(NC(=O)c2ccc(Cl)cc2)n(CC2CC2)c1C`, for which the z-score was 0.46.
Turning to `CCn1c(CSc2nc(-c3ccc(Cl)cc3)cn2-c2ccc(C)cc2)n[nH]c1=S`, the z-score was 5.38 (active).
The same measure for `Cc1ccc(-n2nnnc2-c2cnc3ccccc3c2C)cc1`: -0.58.
As for `CCOC(=O)C1=C(O)CSC1=Nc1ccc(F)cc1`, the z-score was 2.03.
Consider `COc1ccc(O)c(C2=NN3C(C2)c2cccc(OC)c2OC3c2ccccc2)c1` (stereo not given), for which the z-score was 1.51.
On to `CCc1ncc(C(O)c2ccccc2)n1C` (stereo not given), for which the z-score was -0.48.
Turning to `COc1ccc(C(=O)COc2cc3c(C(=O)OC(C)C)c(C)oc3cc2Br)cc1`, the z-score is 0.17.
Consider `Cc1nc2ccccc2n1CCOc1ccc(Cl)cc1`, for which the z-score is 0.74.
For `c1ccc(CN2CCN(Cc3cn[nH]c3-c3ccccc3)CC2)cc1`, the z-score is -2.57.
The same measure for `COC(=O)c1c(C)oc2ccc(NS(=O)(=O)c3cccc4cccnc34)cc12`: 3.25 (active); for `O=C(Nc1ccccc1)Nc1ccc(C(F)(F)F)cn1`: 0.31.
Consider `O=C(NCc1cccnc1)c1cnc2ccccc2n1`, for which the z-score was 0.67.
Take `COC(NC(=O)c1ccccc1)(C(F)(F)F)C(F)(F)F`: the z-score is -0.72.
On to `Clc1ccc(CNc2nc3ccccc3n2CCN2CCOCC2)cc1`, for which the z-score is 3.51 (active).
Regarding `O=S(=O)(c1cc(Cl)c(Cl)cc1Cl)N1CCc2[nH]c3ccc(F)cc3c2C1`, the z-score was -0.85.
`O=C(NC(=S)Nc1nc(-c2ccc(Cl)cc2)cs1)C1CC1`: the z-score is 1.34.
The same measure for `CCc1ccnc(NC(=O)Nc2ccc(OCc3ccccc3)cc2)c1`: 0.13; for `COc1ccc2cccc(OC)c2n1`: -1.05; for `COc1ccc(Nc2ncnc3sc(-c4ccccc4)cc23)c(OC)c1`: 8.39 (active).
Consider `Cc1cc2c(cc1C)CSC(C)(c1cccc([N+](=O)[O-])c1)SC2`, for which the z-score was -1.77.
On to `CCOc1ccc(/C(O)=C2\C(=O)C(=O)N(c3nccs3)C2c2ccc(F)cc2)cc1` (stereo not given), for which the z-score is 0.2.
Turning to `COCCCNC(=S)N/N=C/c1ccccc1Cl`, the z-score is -0.35.
